Assay results as given in PubChem BioAssay AID1159580 (chemical genetic matrix, 2015).
Where “and” joins values, the source holds several entries; their conditions need not be identical. Identical values can stand only once. The whole screen tested about 5,500 compounds, of which about 2,000 (36%) were called active. Another 18% or so got no clear call; they are omitted. No stated cut-off is given here; in the data, active means normalized growth mostly below about 0.91 (no sharp cut-off); inconclusive means no clear call, values can overlap the other calls; inactive means mostly above about 0.92. Some of the results follow.

Experiment: chemical genetic growth profiling, strain panel (AID 1159580);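 further: tested at 20 µM; growth read once vehicle control cultures reached saturation at 30 °C; 1 = growth at the plate median or of vehicle wells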
Settings: growth OD

Measured: normalized growth

CC[C@H]1CN2CCC1C[C@@H]2[C@@H](O)c1ccnc2ccc(OC)cc12 (some centres not stated)
inactive: S. cerevisiae deletion strains, locus YAL013W, strain DEP1, stronger effect = lower value 0.997 | S. cerevisiae deletion strains, locus YBR021W, strain FUR4, stronger effect = lower value 0.996 | S. cerevisiae deletion strains, locus YBR229C, strain ROT2, stronger effect = lower value 0.992 | S. cerevisiae deletion strains, locus YCL029C, strain bik1, stronger effect = lower value 1.01 | S. cerevisiae deletion strains, locus YDL035C, strain GPR1, stronger effect = lower value 0.995 | S. cerevisiae deletion strains, locus YDL074C, strain BRE1, stronger effect = lower value 1.01 | S. cerevisiae deletion strains, locus YDL101C, strain DUN1, stronger effect = lower value 0.995 | S. cerevisiae deletion strains, locus YDL134C, strain PPH21, stronger effect = lower value 1.01 | S. cerevisiae deletion strains, locus YDL185W, strain tfp1, stronger effect = lower value 1.01 | S. cerevisiae deletion strains, locus YDL192W, strain arf1, stronger effect = lower value 1.01 | S. cerevisiae deletion strains, locus YDR101C, strain arx1, stronger effect = lower value 1 | S. cerevisiae deletion strains, locus YDR150W, strain NUM1, stronger effect = lower value 1.01 | S. cerevisiae deletion strains, locus YDR162C, strain NBP2, stronger effect = lower value 1 | S. cerevisiae deletion strains, locus YDR318W, strain mcm21, stronger effect = lower value 1.02 | S. cerevisiae deletion strains, locus YDR388W, stronger effect = lower value 1.01 | S. cerevisiae deletion strains, locus YDR502C, strain sam2, stronger effect = lower value 1.04 | S. cerevisiae deletion strains, locus YEL061C, strain CIN8, stronger effect = lower value 1.01 | S. cerevisiae deletion strains, locus YER110C, stronger effect = lower value 1.01 | S. cerevisiae deletion strains, locus YER155C, strain BEM2, stronger effect = lower value 1.01 | S. cerevisiae deletion strains, locus YER167W, strain BCK2, stronger effect = lower value 1 | S. cerevisiae deletion strains, locus YGL078C, strain dbp3, stronger effect = lower value 1.01 | S. cerevisiae deletion strains, locus YGL086W, strain mad1, stronger effect = lower value 1 | S. cerevisiae deletion strains, locus YGL248W, strain PDE1, stronger effect = lower value 0.997 | S. cerevisiae deletion strains, locus YGR078C, strain PAC10, stronger effect = lower value 1 | S. cerevisiae deletion strains, locus YGR135W, strain pre9, stronger effect = lower value 1.01 | S. cerevisiae deletion strains, locus YGR229C, strain SMI1, stronger effect = lower value 0.977 | S. cerevisiae deletion strains, locus YGR252W, strain gcn5, stronger effect = lower value 0.994 | S. cerevisiae deletion strains, locus YHR030C, strain SLT2, stronger effect = lower value 1.01 and 1.04 | S. cerevisiae deletion strains, locus YHR079C, strain IRE1 (second series), stronger effect = lower value 1.01 | S. cerevisiae deletion strains, locus YHR079C, strain IRE1, stronger effect = lower value 1.02 | S. cerevisiae deletion strains, locus YHR094C, strain hxt1, stronger effect = lower value 1.01 | S. cerevisiae deletion strains, locus YHR129C, strain ARP1, stronger effect = lower value 1.01 | S. cerevisiae deletion strains, locus YHR200W, strain rpn10, stronger effect = lower value 1.02 | S. cerevisiae deletion strains, locus YIL066C, strain RNR3, stronger effect = lower value 1 | S. cerevisiae deletion strains, locus YIL073C, strain SPO22, stronger effect = lower value 1.03 | S. cerevisiae deletion strains, locus YIL125W, strain kgd1, stronger effect = lower value 1 | S. cerevisiae deletion strains, locus YIR030C, strain dcg1, stronger effect = lower value 1.01 | S. cerevisiae deletion strains, locus YJL095W, strain BCK1, stronger effect = lower value 1.01 and 1.02 | S. cerevisiae deletion strains, locus YJL134W, strain LCB3, stronger effect = lower value 0.997 | S. cerevisiae deletion strains, locus YJL168C, strain set2, stronger effect = lower value 1.01 | S. cerevisiae deletion strains, locus YJL187C, strain SWE1 (second series), stronger effect = lower value 0.999 | S. cerevisiae deletion strains, locus YJR043C, strain POL32, stronger effect = lower value 1.01 | S. cerevisiae deletion strains, locus YJR066W, strain TOR1, stronger effect = lower value 0.956 | S. cerevisiae deletion strains, locus YJR075W, strain HOC1, stronger effect = lower value 1 | S. cerevisiae deletion strains, locus YKL009W, strain mrt4, stronger effect = lower value 1.08 | S. cerevisiae deletion strains, locus YKL068W, stronger effect = lower value 1.01 | S. cerevisiae deletion strains, locus YKL085W, strain MDH1 (second series), stronger effect = lower value 1.03 | S. cerevisiae deletion strains, locus YKL085W, strain MDH1, stronger effect = lower value 1.03 | S. cerevisiae deletion strains, locus YKL190W, strain CNB1, stronger effect = lower value 1.01 | S. cerevisiae deletion strains, locus YKR001C, strain vps1, stronger effect = lower value 1.02 | S. cerevisiae deletion strains, locus YLR039C, strain RIC1, stronger effect = lower value 1.01 | S. cerevisiae deletion strains, locus YLR058C, strain SHM2, stronger effect = lower value 1 | S. cerevisiae deletion strains, locus YLR102C, strain apc9, stronger effect = lower value 1.01 | S. cerevisiae deletion strains, locus YLR113W, strain HOG1, stronger effect = lower value 1.02 | S. cerevisiae deletion strains, locus YLR262C, strain YPT6, stronger effect = lower value 0.988 | S. cerevisiae deletion strains, locus YLR268W, strain sec22, stronger effect = lower value 1.02 | S. cerevisiae deletion strains, locus YLR330W, strain CHS5, stronger effect = lower value 1 | S. cerevisiae deletion strains, locus YLR342W, strain FKS1 (second series), stronger effect = lower value 0.983 | S. cerevisiae deletion strains, locus YLR371W, strain rom2, stronger effect = lower value 1.01 | S. cerevisiae deletion strains, locus YLR418C, strain cdc73, stronger effect = lower value 1.01 | S. cerevisiae deletion strains, locus YML016C, strain PPZ1, stronger effect = lower value 1 | S. cerevisiae deletion strains, locus YML032C, strain rad52, stronger effect = lower value 1.01 | S. cerevisiae deletion strains, locus YML124C, strain tub3, stronger effect = lower value 1.01 | S. cerevisiae deletion strains, locus YMR078C, strain ctf18, stronger effect = lower value 1.03 | S. cerevisiae deletion strains, locus YMR223W, strain ubp8, stronger effect = lower value 0.996 | S. cerevisiae deletion strains, locus YMR263W, strain SAP30, stronger effect = lower value 1.02 | S. cerevisiae deletion strains, locus YMR307W, strain GAS1, stronger effect = lower value 0.95 | S. cerevisiae deletion strains, locus YNL067W, strain RPL9B, stronger effect = lower value 1.01 | S. cerevisiae deletion strains, locus YNL128W, strain TEP1, stronger effect = lower value 1.01 | S. cerevisiae deletion strains, locus YNL153C, strain GIM3, stronger effect = lower value 1 | S. cerevisiae deletion strains, locus YNL183C, strain NPR1, stronger effect = lower value 0.942 | S. cerevisiae deletion strains, locus YNL233W, strain BNI4, stronger effect = lower value 1 | S. cerevisiae deletion strains, locus YNL250W, strain rad50, stronger effect = lower value 1.01 | S. cerevisiae deletion strains, locus YNL271C, strain bni1, stronger effect = lower value 1.01 | S. cerevisiae deletion strains, locus YNL298W, strain CLA4, stronger effect = lower value 1.01 | S. cerevisiae deletion strains, locus YNL307C, strain MCK1, stronger effect = lower value 1.01 | S. cerevisiae deletion strains, locus YNL322C, strain KRE1, stronger effect = lower value 1 | S. cerevisiae deletion strains, locus YNR052C, strain pop2, stronger effect = lower value 1.02 | S. cerevisiae deletion strains, locus YOL006C, strain TOP1, stronger effect = lower value 1.02 | S. cerevisiae deletion strains, locus YOL012C, strain htz1 0.815 | S. cerevisiae deletion strains, locus YOL147C, strain pex11, stronger effect = lower value 1.01 | S. cerevisiae deletion strains, locus YOR061W, strain CKA2, stronger effect = lower value 1.01 | S. cerevisiae deletion strains, locus YOR069W, strain VPS5, stronger effect = lower value 0.998 | S. cerevisiae deletion strains, locus YOR136W, strain idh2, stronger effect = lower value 1.02 | S. cerevisiae deletion strains, locus YOR144C, strain elg1, stronger effect = lower value 1.01 | S. cerevisiae deletion strains, locus YOR184W, strain ser1, stronger effect = lower value 1.01 | S. cerevisiae deletion strains, locus YOR231W, strain MKK1, stronger effect = lower value 1.03 | S. cerevisiae deletion strains, locus YOR316C, strain cot1, stronger effect = lower value 1.01 | S. cerevisiae deletion strains, locus YPL055C, strain LGE1, stronger effect = lower value 0.993 | S. cerevisiae deletion strains, locus YPL241C, strain CIN2, stronger effect = lower value 0.997 | S. cerevisiae deletion strains, locus YPL256C, strain CLN2, stronger effect = lower value 1.02 | S. cerevisiae deletion strains, locus YPR119W, strain clb2, stronger effect = lower value 1.01 | S. cerevisiae deletion strains, locus YPR141C, strain kar3, stronger effect = lower value 1.01 | S. cerevisiae deletion strains, locus YPR163C, strain tif3, stronger effect = lower value 1.02 | S. cerevisiae deletion strains, locus YPR167C, strain met16, stronger effect = lower value 1.01 | S. cerevisiae deletion strains, strain wtn01, stronger effect = lower value 1.03 | S. cerevisiae strains, strain wild type, stronger effect = lower value 0.999
